The panel holds about 83,000 compounds, 20% with a hit somewhere; the sample as a whole holds those more often.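 Percent growth is the endpoint: 0 to 100 indicates growth inhibition (40 means 60% inhibition), 0 means no net growth, and negative values indicate cell death.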 The source made the active and inactive calls. The calls were made as follows: active = growth percent below 10; inactive = the rest.
Experiments:
Assay in all cases: NCI-60 one-dose screen, 48 h (100 = growth as untreated, 0 = no growth, -100 = all killed)
Conditions in all cases: 10 µM unless noted
HCT-15 colon = test system: HCT-15 colon
HT29 colon = test system: HT29 colon
SNB-75 CNS = test system: SNB-75 CNS
SNB-19 CNS = test system: SNB-19 CNS
U251 CNS = test system: U251 CNS
PC-3 prostate = test system: PC-3 prostate
UACC-62 melanoma = test system: UACC-62 melanoma
LOX IMVI melanoma = test system: LOX IMVI melanoma
SK-MEL-28 melanoma = test system: SK-MEL-28 melanoma
SK-MEL-5 melanoma = test system: SK-MEL-5 melanoma

Measured: growth

CCOC(=O)CC1CSC(Nc2ccccc2)=N1 (stereo not given)
inactive: HCT-15 colon 107% | HT29 colon 96.8% | SNB-75 CNS 99.7% | SNB-19 CNS 104% | U251 CNS 99.5% | PC-3 prostate 99.9% | UACC-62 melanoma 99.7% | LOX IMVI melanoma 97.3% | SK-MEL-28 melanoma 115%

O=S(=O)(NCCCNc1nccc(-c2c(-c3cccc(F)c3)nc3occn23)n1)c1ccc(F)cc1
inactive: HCT-15 colon 58.3% | HT29 colon 21.9% | SNB-75 CNS 73.5% | SNB-19 CNS 84.9% | U251 CNS 56.1% | PC-3 prostate 29.4% | UACC-62 melanoma 26.5% | LOX IMVI melanoma 44.7% | SK-MEL-28 melanoma 64.2%

C#CCNC(=O)[C@]1(C)CCC[C@@]2(C)[C@H]1CC=C1C=C(C(C)C)CC[C@@H]12
inactive: HCT-15 colon 94.8% | HT29 colon 102% | SNB-75 CNS 86.5% | SNB-19 CNS 101% | U251 CNS 106% | PC-3 prostate 95.4% | UACC-62 melanoma 92.1% | LOX IMVI melanoma 96.8% | SK-MEL-28 melanoma 111%

Nc1ncnc2c1N=C(c1ccc3c(c1)OCO3)CC(c1cccc(Nc3ccnc4cc(C(F)(F)F)ccc34)c1)N2 (stereo not given)
inactive: HCT-15 colon 70.8% | HT29 colon 69.6% | SNB-75 CNS 76.9% | SNB-19 CNS 77.3% | U251 CNS 37.4% | PC-3 prostate 75.6% | UACC-62 melanoma 87.1% | LOX IMVI melanoma 51.8% | SK-MEL-28 melanoma 101%

COc1cc(NC(=O)c2cncnc2Nc2ccc3c(ccn3Cc3ccccn3)c2)cc(OC)c1
active: SNB-75 CNS -3.17%
inactive: HCT-15 colon 30.7% | HT29 colon 11.7% | SNB-19 CNS 58.3% | U251 CNS 45.9% | PC-3 prostate 38.2% | UACC-62 melanoma 58.1% | LOX IMVI melanoma 39.9% | SK-MEL-28 melanoma 63.8%

COc1cc(-c2nc3cc(Cl)c(Cl)cc3[nH]2)ccc1OCC(=O)N=Nc1c(O)[nH]c2ccc(Cl)cc12
active: HT29 colon 9.24% | SNB-75 CNS 6.76% | SNB-19 CNS 9.74% | U251 CNS -89.4% | PC-3 prostate 0.522% | UACC-62 melanoma -11.7% | LOX IMVI melanoma -83.5% | SK-MEL-28 melanoma -2.83%
inactive: HCT-15 colon 58.4%

COc1ccc(CCN(CC(=O)N(CC(N)=O)C2CCC[C@@H]2OCc2ccccc2)C(=O)CN(C(=O)CN(CCc2ccc(Cl)cc2)C(=O)CN(C(=O)CN(C)Cc2ccccc2F)[C@H](C)C2CCCCC2)[C@H](C)C2CCCCC2)cc1OC (stereo not given in full)
inactive: HCT-15 colon 33.7% | SNB-75 CNS 53.5% | SNB-19 CNS 33.9% | U251 CNS 21.5% | PC-3 prostate 15% | UACC-62 melanoma 33.8% | SK-MEL-28 melanoma 32.5%
active: HT29 colon 0.386% | LOX IMVI melanoma -33%

CCCCNC(=O)Oc1ccc(/C(=C(/C)Cc2ccc(OC)cc2)c2ccc(OCCN3CCCCC3)cc2)cc1
active: HT29 colon 2.86%
inactive: HCT-15 colon 32.3% | SNB-75 CNS 64.8% | SNB-19 CNS 77.1% | U251 CNS 54.7% | PC-3 prostate 59% | UACC-62 melanoma 67.7% | LOX IMVI melanoma 70.4% | SK-MEL-28 melanoma 78.2%

CCOC(=O)c1c(C)nc2ccccc2c1/C=C/c1cccs1
inactive: HCT-15 colon 58.6% | HT29 colon 76.3% | SNB-75 CNS 80.1% | SNB-19 CNS 83.5% | U251 CNS 81.2% | PC-3 prostate 60.4% | UACC-62 melanoma 50.7% | LOX IMVI melanoma 73.1% | SK-MEL-28 melanoma 106%

CN(C)c1ccc(/C=C(\C#N)c2cc3ccccc3[nH]2)cc1
active: HT29 colon 5.51%
inactive: HCT-15 colon 23.6% | SNB-75 CNS 10.9% | SNB-19 CNS 29.5% | U251 CNS 17.4% | PC-3 prostate 28.3% | UACC-62 melanoma 30.9% | LOX IMVI melanoma 27.6% | SK-MEL-28 melanoma 54.7%

CCCCNc1cc(-c2cn[nH]c2-c2cc(C)cc(OC)c2)nc(-c2cccnc2)n1
inactive: HCT-15 colon 82.7% | HT29 colon 95.1% | SNB-75 CNS 76.2% | SNB-19 CNS 95.6% | U251 CNS 87.3% | SK-MEL-5 melanoma 77.4% | UACC-62 melanoma 80.2% | LOX IMVI melanoma 91.2% | SK-MEL-28 melanoma 96.4%

N#Cc1cncc(-c2ccc3ncnc(Nc4cccc(Cl)c4)c3c2)c1
inactive: HCT-15 colon 77.9% | HT29 colon 66.8% | SNB-75 CNS 65.5% | SNB-19 CNS 63.3% | U251 CNS 62.1% | PC-3 prostate 63.5% | LOX IMVI melanoma 91.1% | SK-MEL-28 melanoma 81.8%

C/C(=N\O)[C@@H]1CC[C@]2(CO)CC[C@]3(C)[C@H](CC[C@@H]4[C@@]5(C)CCCNC(C)(C)[C@@H]5CC[C@]43C)[C@@H]12
inactive: HCT-15 colon 83.6% | HT29 colon 24.5% | SNB-75 CNS 68.9% | SNB-19 CNS 89.4% | U251 CNS 61.4% | SK-MEL-5 melanoma 84.1% | UACC-62 melanoma 90.5% | LOX IMVI melanoma 77.6% | SK-MEL-28 melanoma 93.2%

COc1cc(OC)c(C(=O)C(CN(C)C)CN(C)C)cc1OC
inactive: SNB-75 CNS 91.4% | SNB-19 CNS 102% | U251 CNS 101% | SK-MEL-5 melanoma 101% | UACC-62 melanoma 19.2% | SK-MEL-28 melanoma 21.8%
active: HCT-15 colon -52.4% | HT29 colon 2.66% | LOX IMVI melanoma -68.8%

O=S1(=O)C=C(c2ccccc2)C(c2ccccc2)=C1
inactive: SNB-75 CNS 50% | SNB-19 CNS 76.6% | U251 CNS 14.8% | SK-MEL-5 melanoma 27.4% | SK-MEL-28 melanoma 17.9%
active: HCT-15 colon -6.66% | HT29 colon -34.3% | UACC-62 melanoma 5.7% | LOX IMVI melanoma -69.4%

CCOC(=O)C#Cc1c(C(=O)OCC)nnn1Cc1ccc(C(F)(F)F)cc1
inactive: SNB-75 CNS 62.3% | SNB-19 CNS 85.5% | U251 CNS 93.7% | SK-MEL-5 melanoma 95.2% | UACC-62 melanoma 80% | SK-MEL-28 melanoma 89.7%
active: HCT-15 colon -16.9% | HT29 colon 5.09% | LOX IMVI melanoma -68.3%

CC1=C(C(=O)Nc2nc(-c3ccc(Cl)cc3)cs2)[C@H](c2ccc(O)cc2)NC(=O)N1
inactive: HCT-15 colon 102% | HT29 colon 100% | SNB-75 CNS 74.3% | SNB-19 CNS 107% | U251 CNS 93.4% | SK-MEL-5 melanoma 99.8% | UACC-62 melanoma 88.8% | LOX IMVI melanoma 95.1% | SK-MEL-28 melanoma 115%

Cc1nnc(-c2ccc3c(c2)nc(/C=C/c2ccccc2)n3C2CCCCC2)o1
inactive: HCT-15 colon 49.4% | HT29 colon 37.3% | SNB-75 CNS 103% | SNB-19 CNS 102% | U251 CNS 79.8% | SK-MEL-5 melanoma 70.8% | UACC-62 melanoma 61.8% | SK-MEL-28 melanoma 72.4%

CCOC(=O)C(=CNc1cnc(Nc2ccc(N3CCOCC3)cc2)nc1Oc1ccc(OC)cc1)C(=O)OCC
active: SNB-75 CNS -14.3% | U251 CNS -19.4%
inactive: HCT-15 colon 69.4% | HT29 colon 40.6% | SNB-19 CNS 41.7% | UACC-62 melanoma 47.1% | SK-MEL-28 melanoma 76.6%

CC(=O)Oc1ccc(OC(C)=O)c2ccccc12
inactive: HCT-15 colon 99.1% | HT29 colon 107% | SNB-75 CNS 105% | SNB-19 CNS 91.9% | U251 CNS 89% | SK-MEL-5 melanoma 60.2% | UACC-62 melanoma 78% | LOX IMVI melanoma 81.2% | SK-MEL-28 melanoma 111%

NC1(CO)COC(c2ccccc2)OC1 (stereo not given)
inactive: HCT-15 colon 113% | HT29 colon 96.7% | SNB-75 CNS 120% | SNB-19 CNS 111% | U251 CNS 97.5% | SK-MEL-5 melanoma 96.1% | UACC-62 melanoma 111% | LOX IMVI melanoma 107% | SK-MEL-28 melanoma 118%

N#CC1CCc2c(c(-c3ccc4nc(N)sc4c3)nc3ccc4[nH]ncc4c23)C1 (stereo not given)
inactive: HCT-15 colon 30% | HT29 colon 15.4% | SNB-75 CNS 25.2% | SNB-19 CNS 67.7% | U251 CNS 46.7% | SK-MEL-5 melanoma 11.5% | UACC-62 melanoma 36.2% | LOX IMVI melanoma 34.2% | SK-MEL-28 melanoma 54.9%

O=c1c2ccccc2c(=O)c2c1sc1c(=O)c3ccc(O)cc3c(=O)c12
active: HCT-15 colon -65.4% | HT29 colon -47.4% | SNB-75 CNS -96.4% | SNB-19 CNS -92% | U251 CNS -65.8% | SK-MEL-5 melanoma -96.2% | UACC-62 melanoma -73.2% | LOX IMVI melanoma -61% | SK-MEL-28 melanoma -65%

CCN1CCN(C(=O)[C@]23CC[C@@H](C)[C@H](C)[C@@H]2C2=CC[C@@H]4[C@@]5(C)C/C(=C/c6cccnc6)C(=O)C(C)(C)[C@@H]5CC[C@@]4(C)[C@]2(C)CC3)CC1
inactive: HCT-15 colon 15.2% | HT29 colon 12.1% | SNB-75 CNS 27.6% | SNB-19 CNS 45.9% | U251 CNS 27.9% | PC-3 prostate 16.7% | LOX IMVI melanoma 14.9% | SK-MEL-28 melanoma 37.4%

CN1CCN(C(=S)SCCCCOc2cc(=O)oc3ccccc23)CC1
inactive: HCT-15 colon 88.3% | HT29 colon 78.5% | SNB-75 CNS 93.8% | SNB-19 CNS 94.7% | U251 CNS 87% | SK-MEL-5 melanoma 69.5% | UACC-62 melanoma 73.9% | LOX IMVI melanoma 93.9% | SK-MEL-28 melanoma 109%

Clc1ccc(-c2cc(-c3ccccc3)nc(NCCNc3ccnc4cc(Cl)ccc34)n2)cc1
active: HCT-15 colon -72.7% | HT29 colon -16.2% | U251 CNS -85.9% | LOX IMVI melanoma -76.7% | SK-MEL-28 melanoma -62.1%
inactive: SNB-75 CNS 75.7% | SNB-19 CNS 44.7% | SK-MEL-5 melanoma 30.7% | UACC-62 melanoma 69%

Cn1cc(-c2ccc(-c3cn(C)c4ccc(Cl)cc34)[nH]2)c2cc(Cl)ccc21
inactive: HT29 colon 21.9%
active: HCT-15 colon -66.3% | SNB-75 CNS -59.9% | SNB-19 CNS -68.5% | U251 CNS -100% | SK-MEL-5 melanoma -98.6% | UACC-62 melanoma -82.3% | LOX IMVI melanoma -95.2% | SK-MEL-28 melanoma -52.9%

N#C/C(=C\C=C\c1ccc(-c2cc(Cl)ccc2Cl)o1)c1nc2ccccc2s1
inactive: HCT-15 colon 102% | HT29 colon 108% | SNB-75 CNS 77.1% | SNB-19 CNS 92.2% | U251 CNS 107% | SK-MEL-5 melanoma 97.5% | UACC-62 melanoma 83.1% | LOX IMVI melanoma 90.9% | SK-MEL-28 melanoma 118%

COc1ccc(C#Cc2ccc(=O)oc2-c2cc(OC)c(OC)c(OC)c2)cc1O
inactive: HCT-15 colon 30.7% | HT29 colon 33.9% | SNB-75 CNS 40.1% | SNB-19 CNS 54.6% | U251 CNS 39.7% | SK-MEL-5 melanoma 24.5% | LOX IMVI melanoma 41.4% | SK-MEL-28 melanoma 59%

— PubChem BioAssay (NCI)
